# Bioassay records from PubChem BioAssay.
# SMN2 splice up – qHTS Assay for Enhancers of SMN2 Splice Variant Expression; HEK293 SMN2-luciferase splicing reporter, luminescence, 30-36 h; Potency, µM (doses to about 46.1 µM), for the others: top-dose activity change, positive = activation, hits mostly activators; 2.8% of 210,000 active; note: % of control where 0% means no effect; nearly all actives have a fitted effect of over 55% in size
#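 HEK293 cells carry an SMN2 minigene-luciferase reporter in which exon 7 inclusion puts luciferase in frame. Cells were seeded at 2000 cells/well, attached for 10-12 hours, then exposed to compounds for 30-36 hours at 37C before ONE-Glo luminescence.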
# Rab9 promoter act – qHTS Assay for Rab9 Promoter Activators. Huh7 Rab9 promoter-luciferase reporter, luminescence, 24 h. Potency, µM (doses to about 9.22 µM), for the others: at the highest dose activation, negative = inhibition, actives largely listed as activators. 2.8% of 320,000 active. AID 485297, 2010; note: % of control where 0% means no effect; nearly all actives have a fitted effect of over 60% in size
#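 Measured in stably transfected Huh7 cells bearing a Rab9 promoter–luciferase construct: 24 h compound treatment at 37 °C, followed by luminescence detection.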
# FLuc counter – qHTS profiling assay for firefly luciferase inhibitor/activator using purifed enzyme and Km concentrations of substrates (counterscreen for miR-21 project) | 6.9% of 360,000 active | Luciferin 4-monooxygenase (Photinus pyralis), P08659 | AID 588342, 2011 | Potency, µM (doses to about 57.5 µM), inactives show at the top dose activity change, negative = inhibition, usual class: inhibitors | purified FLuc, Km substrates, luminescence inhibition;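 note: plate controls were vehicle for no effect and reference inhibitor for full effect; nearly all actives have a fitted effect of over 55% in size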
# Target sequence (P08659 whole entry, looked up): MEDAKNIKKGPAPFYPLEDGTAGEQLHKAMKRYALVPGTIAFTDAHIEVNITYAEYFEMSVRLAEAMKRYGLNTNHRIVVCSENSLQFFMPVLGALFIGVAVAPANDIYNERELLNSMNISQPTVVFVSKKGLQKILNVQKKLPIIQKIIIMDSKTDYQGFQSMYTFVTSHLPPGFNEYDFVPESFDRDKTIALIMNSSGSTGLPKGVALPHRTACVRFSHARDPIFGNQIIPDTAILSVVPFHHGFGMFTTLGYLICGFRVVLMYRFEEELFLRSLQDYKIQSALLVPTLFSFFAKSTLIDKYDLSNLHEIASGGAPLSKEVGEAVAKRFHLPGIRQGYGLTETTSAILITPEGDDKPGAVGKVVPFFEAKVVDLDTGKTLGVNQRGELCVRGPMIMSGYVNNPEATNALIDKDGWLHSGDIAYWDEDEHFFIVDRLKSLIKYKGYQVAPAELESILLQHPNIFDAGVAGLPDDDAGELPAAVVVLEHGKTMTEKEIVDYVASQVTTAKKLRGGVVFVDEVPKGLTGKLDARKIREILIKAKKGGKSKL
#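 Purified P. pyralis luciferase (10nM final) with 10uM D-luciferin and 10uM ATP (Km levels) in 50mM Tris acetate pH 7.5, 10mM Mg acetate, 0.01% Tween-20, 0.05% BSA; qHTS 6-point titration, ~60 µM downward; luminescence read.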
# NPC1 prom act – qHTS Assay for NPC1 Promoter Activators; Huh7 NPC1 promoter luciferase reporter, 24 h; Potency, µM (top dose mostly 9.22 µM), for inactives: at the top dose activation, usual class: activators; AID 485313, 2010; 2.4% of 320,000 active; note: % of control where 0% means no effect; nearly all actives have a fitted effect of over 60% in size
#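 Stably transfected Huh7 (NPC1 promoter→luciferase), 1500 cells/well in Opti-MEM + 10% FBS, 2 h settle, then compound 24 h at 37 °C. Luminescence after 10 min with Amplite reagent.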
# ELG1 repair inh – qHTS screen for small molecules that inhibit ELG1-dependent DNA repair in human embryonic kidney (HEK293T) cells expressing luciferase-tagged ELG1; HEK293T ELG1-luciferase reporter, luminescence, 16 h; DNA damage induced by 5-fluorouridine; Potency, µM (series often up to 46.1 µM), without a hit: at the top dose activity change, negative = inhibition, actives largely listed as inhibitors; AID 504467, 2011; 2.3% of 330,000 active; note: % is set by controls: 0 for no effect and ±100 for the full control effect; nearly all actives have a fitted effect of over 55% in size
#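 DMSO vehicle served as the neutral condition. Each well held 2,000 cells given 5-fluorouridine plus compound; after 16 hr at 37 °C/5% CO2, ONE-Glo was added and luciferase measured 30 min later.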
# ELG1 genotox – qHTS screen for small molecules that induce genotoxicity in human embryonic kidney (HEK293T) cells expressing luciferase-tagged ELG1; HEK293T ELG1-luciferase reporter, luminescence, 16 h; Potency, µM (titrated, usually from 46 µM), without a hit: top-dose activity change, positive = activation, usual class: activators; 1.3% of 330,000 active; AID 504466, 2011; note: % of control where 0% means no effect; nearly all actives have a fitted effect of over 60% in size
#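 Luminescence read-out: rising ELG1-luciferase signal, reflecting elevated ELG1 protein under genetic stress, flags genotoxic compounds. Cells were treated for 16 hr at 37 °C before ONE-Glo detection.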
# An asterisk follows results filed as active; ? = inconclusive; . = no result given; [ ] = another dose, or the depositor's remark. The list is not random: actives were taken first. Their share in the collection is about 9.4%. Calls come from the whole dose curve; as a rule, active = well fitted curve in the direction sought with a large enough effect; inconclusive = small, poorly fitted or top-dose-only effect, or another doubt; inactive = no such curve, though single readings can be large; an effect the other way counts as inactive or inconclusive. Potency is the fitted concentration of half-maximal effect.
SMILES,SMN2 splice up,Rab9 promoter act,FLuc counter,NPC1 prom act,ELG1 repair inh,ELG1 genotox
Cc1cc(C)c(C)c(S(=O)(=O)N2CCC(C(=O)Nc3ccc(S(=O)(=O)N4CCOCC4)cc3)CC2)c1C,.,-8%,7%,-4%,12µM*,-13%
Cc1ccc(-c2nc3ccccn3c2C=O)cc1,.,3.5µM*,21µM*,?,?,?
COc1ccccc1CNC(=O)CCCn1c(=O)c2ccccc2n(Cc2ccc(C)cc2)c1=O,-5%,.,-3%,.,.,.
Cc1cc2ccccc2c[n+]1CC(O)C[n+]1cc2ccccc2cc1C,0%[9.22 µM],.,.,.,.,.
Cc1ccc(-c2cc(C(=O)OCC(=O)N(C)c3c(N)n(Cc4ccccc4)c(=O)[nH]c3=O)c3ccccc3n2)o1,.,19%,2.4µM*,8%,?,?
CS(=O)(=O)c1ncc(Cl)c(C(=O)Nc2ccc(N3CCOCC3)cc2)n1,26%,-56%,12µM*,-43%,-9%,?
Cc1ccccc1OCC(O)Cn1nnc2ccccc21 (configuration not stated),11µM*,3.5µM*,21µM*,?,?,?
CC1=NN(C(N)=S)C(=O)C1N=Nc1cccc(Cl)c1C (configuration not stated),.,3.5µM*,11µM*,?,?,7%
O=C(O)c1cc2c(cc1NC(=O)c1ccccc1C(F)(F)F)OCCCO2,.,0%,-15%,2%,6%,0%
COc1ccc2c(c1)-c1nc(/N=C/c3cccc(OC)c3O)sc1CC2,2%[1.84 µM],2%,?,-1%,-3%,-2%
COc1cc(-c2nc(SCC(=O)Nc3ccc4c(c3)OCO4)c(-c3ccccc3)[nH]2)cc(OC)c1OC,?,.,8.5µM*,.,.,.
Fc1c(F)c(F)c(N=Cc2ccc3ncccc3c2)c(F)c1F,-28%,-2%,6.7µM*,-4%,18%,8%
CCN1CCN(c2ncnc3c2cnn3-c2ccc(C)cc2)CC1,.,.,11µM*,.,.,.
CCCNC(=O)CSc1nc2ccccc2nc1Cc1ccc(Cl)cc1,.,.,-5%,.,.,.
CC/C=C1/OC(=O)c2ccccc21,6%,.,.,.,.,.
CCn1c(/C(C#N)=C/c2ccccc2Cl)nc2ccccc21,.,.,5.4µM*,.,.,.
CCC(=O)N1CCN(c2ccc(NC(=O)COc3ccccc3Cl)cc2)CC1,-57%,-10%,4%,0%,18µM*,-15%
COc1ccc(-c2c(C)nn3c(-c4ccccc4)cc(C)nc23)cc1,-17%,-11%,-2%,-4%,?,-6%
O=C(Nc1cccc(Cl)c1)c1cc(N=Nc2ccc([N+](=O)[O-])cc2Cl)ccc1O,.,-15%,12µM*,2%,-5%,-16%
N#Cc1ccccc1COC(=O)c1ccc2c(c1)OCCO2,.,25%,13µM*,6%,?,18%
O=C1CC(/C=C/c2ccncc2)=Nc2ccccc2N1,-44%,-5%,-19%,1%,18µM*,-11%
COc1ccc(CC(=O)n2nc(-c3ccc(Cl)cc3)nc2NCc2ccco2)cc1,?,3.2µM*,-2%,?,?,14%
CC(C)Oc1cccc(-c2cc(C(=O)NC(=S)N(C)c3ccccc3C(=O)O)c3ccccc3n2)c1,18%,-1%,2.7µM*,1%,?,3%
COc1ccc(-n2c(=O)c3ccc(C(=O)NCc4ccc(C)cc4)cc3n(Cc3cccc(Cl)c3)c2=O)cc1,1%,.,-1%,.,.,.
COc1ccc(C(=O)COC(=O)c2cc(=O)c3ccccc3o2)cc1,.,.,.,.,0%,0%
SMILES,SMN2 splice up,Rab9 promoter act,FLuc counter,NPC1 prom act,ELG1 repair inh,ELG1 genotox
O=C(Nc1ccccc1N1CCOCC1)c1ccc(Br)o1,-2%,0%,-13%,-2%,?,-2%
O=C(CNC(=O)c1ccccc1)c1ccccc1,.,0.45µM*,6.7µM*,0.71µM*,?,?
O=C(NCC(c1ccc2c(c1)OCO2)N1CCN(c2ccccc2F)CC1)c1ccccc1F (configuration not stated),.,.,-1%,.,.,.
CCN(CC)c1ccc2cc(C(=O)NCc3ccc(F)cc3)c(=N)oc2c1,.,0%,17µM*,3%,?,-11%
N#Cc1ccccc1NC(=O)c1ccc2c(c1)OCCO2,.,?,21µM*,?,?,?
Cc1ccc(S(=O)(=O)/N=C(/NNC(=O)c2cccc(Cl)c2)c2ccccc2)cc1,.,?,15µM*,?,?,16µM*
COC(=O)Cc1[nH]n(-c2ccccc2)c(=O)c1C(C)=Nc1ccccc1,-14%,3.2µM*,?,?,?,10%
Oc1c(Br)cc(Br)cc1/C=N/Nc1ccc(Cl)nn1,.,-37%[1.84 µM],-2%,-30%,?,9%
Cn1c(=O)c2c(nc(SCCCC#N)n2Cc2c(F)cccc2Cl)n(C)c1=O,-5%,-1%,4%,-1%,16µM*,7%
Cn1ccnc1SCC(=O)c1cccc(Br)c1,14%,?,15µM*,18%,?,?
Cc1cc(Cl)c(OCCCn2ccnc2)c(Br)c1,-26%,-4%,4%,-2%,-17%,-1%
Cc1cc(N2CCOCC2)ccc1/C=C1/SC(=O)NC1=O,22µM*,?,15µM*,?,?,?
CC1=Nc2cc(C(=O)NCCc3ccc(Cl)cc3)ccc2Sc2ccc(C)cc21,-22%,.,-11%,.,.,.
CCOC(=O)C1(Cc2ccccc2Cl)CCN(C(=O)CCn2ccnc2C)CC1,.,?,19µM*,22%,?,5%
O=C(NCc1ccco1)c1c[nH]c2ccc(S(=O)(=O)Nc3ccc(F)cc3F)cc2c1=O,-9%,.,?,.,.,.
COc1ccc(OCCSc2nc3nc(C)cc(C)n3n2)cc1,-3%,-3%,-7%,-2%,-1%,2%
Nn1c(Cc2ccccc2)nc2sc3c(c2c1=O)CCC3,.,1%,0%,-3%,?,-7%
O=C(COc1ccccc1F)c1ccc(O)cc1O,-5%,7%,?,12%,26%,13%
CCOc1ccccc1NC(=O)CSc1nc2c(oc3ccccc32)c(=O)n1-c1ccc(F)cc1,-1%,.,-2%,.,.,.
CSc1ccc(-c2nc(CSCC(=O)NC3CC3)c(C)o2)cc1,.,-11%,?,-1%,25%,3%
